Results taken from PubChem BioAssay (Tox21).
“And” between values parts separate entries of the source, which are not always exact repeats. Identical values can stand only once. Results filed as inconclusive are left out. Entries that show only a call come without a potency. A structure can be active in one record and inactive in another. The source made the active and inactive calls. Unless noted, calls come from the whole dose curve; as a rule, active = well fitted curve in the direction sought with a large enough effect in the repeat runs; inconclusive = weak or mixed curves; inactive = no such curve, though single readings can be large; an effect the other way counts as inactive or inconclusive.

Assays:
[1] = qHTS assay to identify small molecule antagonists of the vitamin D receptor (VDR) signaling pathway - cell viability counter screen (AID 743225); note: nearly all actives have a fitted effect of over 50% in size; note: potency is the fitted concentration of half-maximal effect
Outline: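 Parallel cytotoxicity test: VDR-UAS-bla HEK 293T, 3 nM (final) 1-alpha,25-dihydroxyvitamin D3 with test compound, 16 h, 37C. Endpoint is CellTiter-Glo luminescence in the same wells.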

[2] = qHTS assay to identify small molecule agonists of the NFkB signaling pathway - cell viability counter screen (AID 1159515; calls by dose curve; note: nearly all actives have a fitted effect of over 55% in size; note: potency is the fitted concentration of half-maximal effect)
Outline: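 Plate 2,000 NFkB-bla ME-180 cells/well; incubate overnight. Add compounds, 5 hr at 37 C. Add FRET substrate, 1.5 hr RT. Add CellTiter-Glo, 30 min RT; read luminescence.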

[3] = qHTS assay to identify small molecule agonists of the endoplasmic reticulum stress response signaling pathway (AID 1159516; active = well fitted activation curve with a large enough effect in the signal ratio in the repeat runs, not every such curve was filed as active; the % refers to the signal ratio)
Outline: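 Beta-lactamase expression from the ER stress response element in HeLa reporter cells is quantified with the LiveBLAzer B/G FRET substrate, read at 405 nm excitation after 2 hr at room temperature, following 5 hr compound treatment at 37 C.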

[4] = qHTS assay to identify small molecule agonists of the endoplasmic reticulum stress response signaling pathway - cell viability counter screen (AID 1159517; calls by dose curve; note: series mostly up to about 61 µM; nearly all actives have a fitted effect of over 50% in size)
Outline: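 Cytotoxicity of test compounds toward ESRE-bla HeLa cells was assessed after 5 hr exposure. The luminescent CellTiter-Glo signal was measured 30 min after reagent addition.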

[5] = qHTS assay to identify small molecule antagonists of the retinoid-related orphan receptor gamma (ROR-gamma) signaling pathway - cell viability counter screen (AID 1159520); note: nearly all actives have a fitted effect of over 50% in size; note: potency is the fitted concentration of half-maximal effect
Outline: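 Tet-on ROR gamma CHO cells (1,000/well) were plated 4 hr, given compounds in DMSO for 2 hr at 37 C, then induced with 1 uM final doxycycline for 16 hr. Viability was read as ATP by CellTiter-Glo luminescence after 30 min.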

[6] = qHTS assay to identify small molecule agonists of the AP-1 signaling pathway - cell viability counter screen (AID 1159525; calls by dose curve; note: nearly all actives have a fitted effect of over 55% in size; note: potency is the fitted concentration of half-maximal effect)
Outline: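 Each titration point was normalised to DMSO and tetra n-octyl ammonium bromide controls. The read was Cell Titer Glo luminescence after 30 min at RT, following 5 h compound exposure of ME-180 AP-1-bla cells at 37 °C.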

[7] = qHTS assay to identify small molecule agonists of the AP-1 signaling pathway (AID 1159526; calls by dose curve; note: potency is the fitted concentration of half-maximal effect)
[8] = qHTS assay to identify small molecule agonists of the RXR signaling pathway - cell viability counter screen (AID 1159529); note: nearly all actives have a fitted effect of over 50% in size; note: potency is the fitted concentration of half-maximal effect
Outline: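 In this parallel viability measure, GeneBLAzer RXR-alpha HEK 293T cells (2% charcoal-stripped FBS) were given a 5 hr preincubation, treated with compounds 16 hr at 37 C, and read by CellTiter-Glo luminescence.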

[9] = qHTS assay to identify small molecule antagonists of the retinoid acid receptor (RAR) signaling pathway - cell viability counter screen (AID 1159551); note: nearly all actives have a fitted effect of over 35% in size; note: potency is the fitted concentration of half-maximal effect
Outline: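 Viability of C3RL4 cells is quantified from ATP by luminescence after 6 h treatment at 37 C with compounds and 1 uM retinol.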

[10] = qHTS assay to identify small molecule antagonists of the retinoic acid receptor (RAR) signaling pathway (AID 1159552; note: nearly all actives have a fitted effect of over 50% in size; note: potency is the fitted concentration of half-maximal effect)
Outline: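 C3RL4 RARE-luc cells, overnight plating; retinol 1 uM final added right after compound; 6 hr 37 C; luciferase read at 30 min RT.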

[11] = qHTS assay to identify small molecule agonists of the retinoic acid receptor (RAR) signaling pathway (AID 1159553)
Outline: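 Compounds dissolved in DMSO were pinned onto C3RL4 cells seeded the previous day, and plates were held 6 hr at 37 C. RARE-driven luciferase output was then read by luminescence.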

[12] = qHTS assay to identify small molecule antagonists of the estrogen related receptor (ERR) signaling pathway from Tox21 library - cell viability counter screen (AID 1224834); note: nearly all actives have a fitted effect of over 30% in size; note: potency is the fitted concentration of half-maximal effect
Outline: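 In this quantitative HTS format, ERR cells receive compounds in DMSO and are incubated for 17.5 h at 37 C. Live-cell protease activity is then detected with CellTiter-Fluor.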

[13] = target: Nuclear receptor ROR-gamma (Homo sapiens) (UniProt P51449); experiment: qHTS assay to identify small molecule antagonists of the retinoid-related orphan receptor gamma (ROR-gamma) signaling pathway (AID 1159521; note: nearly all actives have a fitted effect of over 50% in size; note: potency is the fitted concentration of half-maximal effect)
Outline: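 Decreased RORE-driven luciferase luminescence indicates antagonism. Tet-on RORγ CHO cells received compound, then 1 uM final doxycycline 2 h later; signal read after 16 h incubation.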

[14] = target: Retinoic acid receptor RXR-alpha (Homo sapiens) (UniProt P19793); experiment: qHTS assay to identify small molecule agonists of the RXR signaling pathway (AID 1159527; calls by dose curve; note: nearly all actives have a fitted effect of over 35% in size)
Chain of Retinoic acid receptor RXR-alpha (Homo sapiens) (P19793 whole entry, looked up): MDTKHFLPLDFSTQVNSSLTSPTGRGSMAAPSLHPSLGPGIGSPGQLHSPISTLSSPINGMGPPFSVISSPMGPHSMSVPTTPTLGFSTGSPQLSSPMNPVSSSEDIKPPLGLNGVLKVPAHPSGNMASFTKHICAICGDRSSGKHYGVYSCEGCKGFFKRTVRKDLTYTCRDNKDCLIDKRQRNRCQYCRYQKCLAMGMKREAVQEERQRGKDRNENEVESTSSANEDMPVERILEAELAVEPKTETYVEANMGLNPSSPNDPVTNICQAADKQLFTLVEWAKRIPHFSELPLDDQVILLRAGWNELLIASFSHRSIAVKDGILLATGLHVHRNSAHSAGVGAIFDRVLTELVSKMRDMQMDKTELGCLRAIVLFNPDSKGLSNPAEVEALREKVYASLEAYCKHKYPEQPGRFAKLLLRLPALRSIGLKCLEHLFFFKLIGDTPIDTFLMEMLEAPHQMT
Outline: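 16 hr incubation of compound-treated RXR-alpha-UAS-bla HEK 293T cells (2% charcoal-stripped FBS, 37 C) preceded a 2 hr room-temperature LiveBLAzer FRET substrate step and blue/green fluorescence measurement.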

Row | SMILES | Potency [1] | Potency [2] | outcome [3] | Potency [4] | Potency [5] | Potency [6] | Potency [7] | Potency [8] | Potency [9] | Potency [10] | Potency [11] | Potency [12] | Potency [13] | Potency [14]
1 | CCCCCCCCCCCC(=O)O | inactive | inactive | inactive | inactive | inactive | inactive | inactive | inactive | inactive | inactive | inactive | inactive |  | 
2 | CCC[N+]1(C)CCCC1 | inactive | inactive | inactive | inactive | inactive | inactive | inactive | inactive | inactive |  |  | inactive | inactive | 
3 | O=C(O)C(Cl)Cl | inactive | inactive | inactive | inactive | inactive | inactive | inactive | inactive | inactive |  |  | inactive | inactive | 
4 | CCCCCCCCCCCCCCCCn1cc[n+](C)c1 |  | 44.6 µM (active) and inactive and 24.6 µM (active) | inactive |  | inactive and 61.7 µM (active) and 30.7 µM (active) | inactive and 21.9 µM (active) | inactive |  | inactive and 61.7 µM (active) and 43.4 µM (active) | inactive and 27.6 µM (active) and 13.7 µM (active) | inactive |  |  | inactive
5 | CCCCCC[n+]1ccccc1 | inactive | inactive | inactive | inactive | inactive | inactive | inactive | 55.5 µM (active) and 49.3 µM (active) and inactive | inactive |  |  | inactive | inactive | 
6 | CC(Cl)(Cl)C(=O)O | inactive | inactive | inactive | inactive | inactive | inactive | inactive | inactive | inactive |  |  | inactive | inactive | 
7 | CCCCCCn1cc[n+](C)c1 | inactive | inactive | inactive | inactive | inactive | inactive | inactive | inactive | inactive |  |  | inactive | inactive | 
8 | O=C(O)COc1ccc(Cl)cc1Cl | inactive | inactive | inactive | inactive | inactive | inactive | inactive | inactive | inactive |  |  | inactive |  | inactive
9 | CCCCn1cc[n+](C)c1 | inactive | inactive | inactive | inactive | inactive | inactive | inactive | inactive | inactive |  |  | inactive |  | inactive
10 | CCCC[n+]1ccc(C)cc1 | inactive and 48.7 µM (active) | inactive | inactive | inactive | inactive and 60.8 µM (active) | inactive and 48.7 µM (active) | 13.8 µM (active) and inactive | inactive and 34.5 µM (active) | inactive |  | inactive | inactive and 68.2 µM (active) |  | 
11 | CCCCCCCCCCCCn1cc[n+](C)c1 |  | 34.8 µM (active) and inactive | inactive |  |  | 49.4 µM (active) and inactive | inactive and 43.4 µM (active) |  | 49 µM (active) and inactive |  |  |  |  | 
12 | Oc1ccccc1-c1ccccc1 | inactive | inactive | inactive | inactive | inactive | inactive | inactive | inactive | inactive |  |  | inactive | inactive | 
13 | Nc1ccc(-c2ccc(N)c(Cl)c2)cc1Cl | inactive | inactive |  | inactive | inactive and 48.6 µM (active) | inactive | inactive | inactive | inactive |  |  | 54.5 µM (active) | 68.6 µM (active) | 
14 | O=C(O)CC(O)(CC(=O)O)C(=O)O | inactive | inactive | inactive | inactive | inactive | inactive | inactive | inactive | inactive |  |  | inactive |  | inactive
15 | Nc1ccccc1 | inactive | inactive | inactive | inactive | inactive | inactive | inactive | inactive | inactive |  |  | inactive | inactive | 
16 | CCCCCCCCn1cc[n+](C)c1 |  | inactive | inactive | inactive | inactive | inactive | inactive | inactive | inactive | inactive | inactive |  |  | 
17 | CCCCCCCCCCCCOS(=O)(=O)O | 34.7 µM (active) and inactive | inactive | inactive | inactive | inactive | 55 µM (active) and inactive | inactive | 34.7 µM (active) and 21.9 µM (active) and inactive | inactive |  |  | inactive |  | inactive
18 | CN(C)[C@@H]1C(=O)C(C(N)=O)=C(O)[C@@]2(O)C(=O)C3=C(O)c4c(O)cccc4[C@@](C)(O)[C@H]3[C@H](O)[C@@H]12 | inactive | inactive | inactive | inactive | inactive | inactive | inactive | inactive | inactive |  |  | inactive |  | 
